High-throughput results as filed in PubChem BioAssay.
MRP resist rev – reverses drug resistance mediated by MRP; H69AR cells + 2 uM doxorubicin, CellTiter-Glo, 72 h; AID 602; actives 0.04% (n = 85,000); differential viability (reversal), % at 10 µM;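 active = viability drop by adding the cancer drug above about 55%, with treated viability meeting a 40% cutoff, limit read from the data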;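 also: viability without doxorubicin minus viability with 2 µM doxorubicin for each compound; larger differential means the compound sensitizes cells more to doxorubicin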
S1P2 blocker – S1P2 (human) receptor antagonism | cell-based S1P2 antagonist assay, inhibition at 5 uM | inhibition, % at 5 µM | actives 0.21% (n = 97,000) | AID 736; in the data active = inhibition above about 45%;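 also: CRE beta-lactamase reporter cells expressing human S1P2 stimulated with S1P; 0% = agonist at EC80 alone and 100% = agonist plus reference antagonist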
GALR2 antag – blocks the human galanin receptor 2; GALR2-expressing cells, antagonist mode; inhibition, % at 4 µM; actives 0.39% (n = 140,000); AID 828; in the data active = inhibition above about 27%;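 also: cells stimulated with galanin 1-16 at roughly its EC80; 0% = agonist challenge control and 100% = basal control without agonist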
Target sequence (O43603 whole entry, looked up): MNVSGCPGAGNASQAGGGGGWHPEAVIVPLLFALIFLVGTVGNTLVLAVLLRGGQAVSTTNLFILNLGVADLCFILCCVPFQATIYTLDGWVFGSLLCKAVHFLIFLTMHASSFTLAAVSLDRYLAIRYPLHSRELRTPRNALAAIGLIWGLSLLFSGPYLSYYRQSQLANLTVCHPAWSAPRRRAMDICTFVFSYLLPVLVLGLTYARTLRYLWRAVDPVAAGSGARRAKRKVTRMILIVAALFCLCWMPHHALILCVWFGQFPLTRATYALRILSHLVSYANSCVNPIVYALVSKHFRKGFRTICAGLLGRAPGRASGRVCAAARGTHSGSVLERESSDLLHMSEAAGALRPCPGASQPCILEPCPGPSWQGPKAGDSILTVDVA
GALR2 ag – GALR2 (human) receptor agonism; actives 0.48% (n = 140,000); GALR2-expressing cells, agonist activation read-out; AID 803; O43603; activation, % (test concentration not listed); in the data active = activation above about 5%, passing the limit was not always enough;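 also: 0% = vehicle buffer wells and 100% = reference agonist at full effect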
MRP1 act – MRP-1 activation. H69AR cells + doxorubicin, viability rescue, CellTiter-Glo. viability increase, % at 10 µM. actives 0.61% (n = 140,000). AID 799;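 active = viability gain under doxorubicin at or above a set limit, the compound median plus 3 SD, cut at about 4.7% in these data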;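 also: MRP-1 overexpressing cells given doxorubicin 25 µM after compound pretreatment; 18-22 h compound pretreatment then 72 h with doxorubicin before readout; 0% = doxorubicin-only wells and 100% = vehicle-treated cells without doxorubicin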
S1P2 agonist – agonists of human S1P2 receptor; O95136; S1P2-expressing cell line, agonist reporter read-out; activation, % at 4.5 µM; actives 0.46% (n = 97,000); in the data active = activation above about 16%;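 also: 0% = vehicle low control and 100% = maximal reference agonist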
* marks the source's active call; other numbers are inactive results; x = no result shown. Sampled rows, rich in hits. Any-hit rate of the full collection: about 1.8%.

SMILES	MRP resist rev	S1P2 blocker	GALR2 antag	GALR2 ag	MRP1 act	S1P2 agonist
O=C(Nc1nc(-c2cccc([N+](=O)[O-])c2)cs1)C(c1ccccc1)c1ccccc1	x	20.8	-3.3	-1.7	8.9*	-10.4
COc1ccc(-c2cc(C(F)(F)F)nc(SCC(N)=O)n2)cc1	24.3	0.7	-3.3	-1.0	-2.1	-2.2
COc1ccc(C(=O)Nc2nc(-c3ccc([N+](=O)[O-])cc3)c(-c3ccc(OC)cc3)s2)cc1	x	x	2.2	-1.0	3.7	x
O=C(CSc1nc2ccccc2o1)N1CCN(S(=O)(=O)c2ccc3ccccc3c2)CC1	x	x	-4.4	0.0	-1.8	x
CCn1cc(C(=O)Nc2ccc3c(c2)OCCO3)c2cc(OC)c(OC)cc2c1=O	11.4	1.1	-7.1	-1.5	-4.4	29.3*
CCCCCC(=O)Nc1nc(C)c(-c2csc(Nc3cc(Cl)ccc3OC)n2)s1	x	-18.7	-18.6	1.1	-0.2	16.8*
OCc1cn(-c2ccccc2)nc1-c1ccco1	6.9	-1.4	4.9	-1.4	0.7	-4.6
Cc1ccc(C(=O)NC(C)c2ccc(F)cc2)cc1 (stereo not drawn)	x	x	14.4	-1.3	6.3*	x
CC(C)c1ccc(CNc2cc(N3CCCC3)ccc2[N+](=O)[O-])cc1	x	14.4	-3.1	-2.5	5.4*	1.1
CCCSc1cc(NCCOC(=O)CCC)c([N+](=O)[O-])c2nonc12	x	x	-12.3	-0.7	-2.8	x
CCCCN(C)CCCNC(=O)Cn1c(=O)sc2ccccc21	7.7	x	-11.9	-0.7	-1.4	x
CCCc1cc(=O)[nH]c(SCC(=O)Nc2ccccc2C#N)n1	-11.4	-0.3	0.9	-1.9	-2.7	-5.6
Cc1cccc(-n2nc(C(=O)c3ccco3)cc(-c3nc4ccccc4[nH]3)c2=N)c1	x	x	9.6	-0.1	0.5	x
CCn1c2ccccc2c2cc(NC(=O)CC(C)=O)ccc21	x	x	0.0	-0.9	4.8*	x
C=CCOC(=O)CN1C(=O)c2ccccc2C1=O	-2.7	x	23.8	-1.6	-1.1	x
CC(C)CC(=O)Nc1cc([N+](=O)[O-])ccc1Cl	x	7.0	-7.6	-3.0	-0.1	17.4*
CCOC(=O)Cn1c(=O)c2c(nc3n2CCS3)n(C)c1=O	-8.9	19.5	-6.3	-2.2	-0.2	-6.8
CCOC(=O)CCCCC(=O)c1[nH]c(=O)[nH]c1CSCCO	7.2	-3.1	6.2	-3.0	-0.7	-2.7
O=C(COc1nsnc1N1CCOCC1)N/N=C/c1ccccc1O	x	x	11.1	0.0	5.5*	x
COc1ccc(CC(=O)Nc2ccc(-c3noc(COc4ccccc4C)n3)cc2)cc1	8.7	x	4.3	7.8*	-2.5	x
CC(C)(CNC(=O)/C=C/c1ccc(F)cc1)CNC(=O)/C=C/c1ccc(F)cc1	x	x	2.6	-1.5	5.9*	x
CC(C)CN(C(=O)COC(=O)c1ccc([N+](=O)[O-])o1)C1CCS(=O)(=O)C1 (stereo not drawn)	x	x	-14.7	-1.8	-2.9	x
COc1ccc(C(=O)Nc2ccccc2Cc2ccccc2)c(OC)c1	x	x	11.3	1.6	5.3*	x
C=CCOC(=O)C1=C(C)NC(C)=C(C(=O)OCC=C)C1c1cn(-c2ccccc2)nc1-c1ccco1	x	x	-1.4	5.1*	-2.2	x
COc1c(Br)cc(C(N)=O)cc1OCc1ccccc1	x	x	-3.9	0.1	-1.3	x
SMILES	MRP resist rev	S1P2 blocker	GALR2 antag	GALR2 ag	MRP1 act	S1P2 agonist
Cc1cccnc1NC(=O)C12CCC(C)(C(=O)O1)C2(C)C (stereo not drawn)	-1.7	16.0	8.6	-2.0	-0.6	-5.1
Cc1nc2ccccc2cc1OCc1ccc(Cl)cc1	x	70.0*	19.9	0.3	4.3	-2.6
CCOc1ccc2nc(NC(=O)CSc3nc4c(c(=O)n(C)c(=O)n4C)n3C(C)C)sc2c1	-30.4	x	6.7	0.8	-0.3	x
N#Cc1c(-c2ccccc2)nc(SCC(=O)N(c2ccccc2)c2ccccc2)[nH]c1=O	x	x	-8.2	-0.7	7.5*	x
O=C(NCc1ccc(Cl)cc1)C(=O)NCC(c1ccco1)N1CCOCC1 (stereo not drawn)	x	x	3.1	-1.1	9.1*	x
COc1ccc(C2CC(c3c(O)cc(C)oc3=O)=NCCS2)c(OC)c1 (stereo not drawn)	-17.4	x	27.7*	0.4	-2.5	x
O=C(NCc1ccco1)c1c(F)cccc1Cl	x	x	7.5	-1.1	-1.6	x
NC(=O)c1ccc(F)cc1	-5.5	4.3	-7.0	-2.2	0.2	-2.0
Cc1nc2ccc(NC(=O)c3cc(S(=O)(=O)N4CCOCC4)ccc3C)cc2s1	6.7	6.7	6.7	-2.1	-2.7	-4.5
Cc1cc(OCC(=O)Nc2cc(-c3nn4c(C)nnc4s3)ccc2C)ccc1Cl	-13.2	14.9	6.6	-2.9	0.6	-8.8
N#Cc1c(-c2ccccc2)nc(SCC(=O)Nc2ccccc2F)[nH]c1=O	x	x	14.7	-0.1	9.8*	x
COc1cc(-c2nc(S(=O)(=O)c3ccc(Cl)cc3)c(N3CCOCC3)o2)cc(OC)c1OC	-1.6	-25.0	-7.0	-0.4	0.0	9.8
COc1ccc(C2C=C(Nc3ccccc3)C(=O)N2c2ccccc2)cc1OC (stereo not drawn)	x	x	9.0	-1.6	-2.5	x
COc1ccc(/C=C/C(=O)NCCCc2ccccc2)cc1OC	x	x	9.7	0.8	0.5	x
CC(C(=O)N1c2ccccc2CCc2ccccc21)n1nnc(-c2ccc(N(C)C)cc2)n1 (stereo not drawn)	0.2	-1.0	-1.4	-1.9	8.2*	-3.9
CCCc1cc(-c2nc(-c3ccc(Cl)cc3)cs2)ccn1	x	-30.8	4.8	-2.3	3.5	-11.6
N#Cc1c(-c2cccs2)nc(SCC(=O)c2cccs2)[nH]c1=O	x	-6.7	-10.2	-0.9	5.6*	-0.1
CCCC(=O)OCCNc1cc(Sc2nccn2C)c2nonc2c1[N+](=O)[O-]	x	x	3.8	6.2*	-5.3	x
Cc1cc(C)n(-c2ccc(C(=O)Nc3cccc(S(=O)(=O)N(C)C)c3)cc2)n1	x	x	24.5	-1.6	5.8*	x
CC(NC(=O)c1ccc(F)cc1)c1ccc2c(c1)CCCC2 (stereo not drawn)	x	-7.3	10.1	-1.6	2.2	-4.3
COC1(OC)C(=N/O)/C(=N\O)CCC1O (stereo not drawn)	12.8	11.5	3.8	0.2	10.7*	-5.3
Cc1nn(C)c(C)c1CN(C)S(=O)(=O)c1ccc2ccccc2c1	22.1	50.3*	16.8	-2.5	-0.7	-2.1
c1ccc(C2COC(c3cccs3)=N2)cc1 (stereo not drawn)	7.4	10.8	-2.4	-0.6	-2.9	-7.3
Cc1ccc(NC(=O)CSc2nc(O)cc(=O)n2C)cc1	-9.4	-7.5	4.2	-3.4	8.5*	-4.5
Cc1cccc(NC(=O)CSc2nc(-c3ccccc3)c(C#N)c(=O)[nH]2)c1C	x	-13.1	-4.5	-2.4	9.1*	-9.3
CC(C)Cc1nc2sc3c(NCc4ccco4)ncnc3c2c2c1COC(C)(C)C2	x	-64.2	-8.3	-0.7	-3.4	1.4
Cc1onc(-c2ccccc2Cl)c1C(=O)OCC(=O)Nc1ccc2c(c1)OCO2	11.5	x	4.7	-1.1	5.7*	x
